Source: PubChem
Jurkat NFkB inh = inhibitors of the PMA/ionomycin-induced NF-kB reporter in Jurkat cells | PMA/ionomycin-induced NF-kB luciferase reporter, luminescence | inhibition, % at 4 µM | 330,000 compounds, 0.53% hits | AID 435003; in the data active = inhibition above about 50%
Bfl-1 A1 inh = inhibitors of the anti-apoptotic protein A1, read as caspase activation; AID 2462; caspase activation, % (test concentration not listed); MEF A1-2A-BIM cells, Caspase-Glo 3/7 luminescence, 3 h; percent of clofoctol response, vehicle zero; 330,000 compounds, 0.066% hits;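 active = over half of replicate activation scores above 10%, or exactly half above 10 with the replicate mean above 10; inconclusive = replicate mean below 10 yet half the replicates above 10; inactive = over half of replicates below 10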
697 NFkB inh = inhibitors of the PMA/ionomycin-induced NF-kB reporter in 697 B cells; inhibition, % at 4 µM; 330,000 compounds, 0.33% hits; AID 435022; 697 B-cell NF-kB luciferase reporter, 16 h; in the data active = inhibition above about 35%
Mdm2 MdmX PPI = disrupts the human Mdm2-MdmX interaction; O15151+Q00987; inhibition, % at 8 µM; 330,000 compounds, 3% hits; SaOS-2 split-luciferase Mdm2/MdmX complementation, luminescence;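 active = inhibition of at least 50% at 8 µM in the primary screen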
NTR1 ag = agonists of human neurotensin receptor NTR1 | activation, % at 20 µM | P30989 | 330,000 compounds, 0.17% hits | NTR1-U2OS beta-arrestin-GFP spot imaging, agonist mode;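 active = activation at or above 40% of the spot to cytoplasm intensity ratio, with at least 20 cells analyzed; inconclusive = wells under 20 cells, flagged as cytotoxic or low count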;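 also: 0% = DMSO without peptide and 100% = 100 nM NTR1 peptide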
Target sequence (P30989 whole entry, looked up): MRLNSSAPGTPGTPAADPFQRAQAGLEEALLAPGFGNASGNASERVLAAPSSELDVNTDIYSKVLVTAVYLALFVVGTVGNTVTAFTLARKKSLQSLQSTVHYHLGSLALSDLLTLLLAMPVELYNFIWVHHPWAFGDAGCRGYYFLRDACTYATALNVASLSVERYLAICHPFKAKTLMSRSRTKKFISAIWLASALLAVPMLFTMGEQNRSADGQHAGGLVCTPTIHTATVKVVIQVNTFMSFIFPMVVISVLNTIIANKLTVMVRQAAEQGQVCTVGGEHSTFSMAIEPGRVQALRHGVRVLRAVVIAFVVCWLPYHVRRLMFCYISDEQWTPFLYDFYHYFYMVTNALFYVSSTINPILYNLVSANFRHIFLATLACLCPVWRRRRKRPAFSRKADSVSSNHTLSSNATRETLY
Beta cell apopt = beta cell apoptosis inhibition | AID 435005 | INS-1E cytokine-induced death, ATP luminescence, 48 h; percent of positive-control rescue, neutral wells zero | 300,000 compounds, 0.8% hits | protection from apoptosis, % (concentration not given with the values);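 active = Every replicate reaches about 75%, or at least half do and their mean reaches it too, limit read from the data; inconclusive = At least half of replicates reach the limit but their mean does not; inactive = Under half of replicates reach the limit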;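 also: 0% = cytokine-treated negative control wells and 100% = positive control rescue; higher means more ATP so stronger rescue from cytokine killing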
Mdm2-MdmX conf = human Mdm2/MdmX binding inhibition, confirmed. inhibition, % at 8 µM. shares compounds with Mdm2 MdmX PPI. luminescent assay. 10,000 compounds, 55% hits. AID 489028; in the data active = inhibition above about 40%
FLuc counter = full-length luciferase inhibition in Mdm2/MdmX counter-screen | shares compounds with Mdm2 MdmX PPI | SaOS-2 full-length luciferase counterscreen, luminescence | inhibition, % at 8 µM | 6,200 compounds, 77% hits;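 active = mean inhibition at 8 µM reaching about 37%, which flags the compound as non-specific, limit read from the data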;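 also: p53-null SaOS-2 cells with luciferase driven by a doxycycline-inducible promoter; compound on cells about two nights before reading with doxycycline added after day one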
Numbers without * were called inactive; ? = inconclusive; . = no result shown. An excerpt weighted towards active compounds, which were near 3.8% of everything screened.

SMILES	Jurkat NFkB inh	Bfl-1 A1 inh	697 NFkB inh	Mdm2 MdmX PPI	NTR1 ag	Beta cell apopt	Mdm2-MdmX conf	others
CC(=O)Nc1ccc(NC(=O)COc2ccc(-c3ccc(C#N)cc3)cc2)cc1	1	0	11	9	1	3	.
CC(=O)n1cc(N(C(=O)CCl)c2ccc([N+](=O)[O-])cc2)c2ccccc21	-4	0	-12	98*	9	0	80*	FLuc counter=42*
CCc1ccccc1NC(=O)c1ccc(CN2CCC(Cc3ccccc3)CC2)cc1	17	2	-18	51*	1	0	36	FLuc counter=76*
CCOC(=O)c1c(NC(=O)COC(=O)/C=C/c2ccco2)sc2c1CC(C)(C)NC2(C)C	-7	0	-15	32	18	-5	.
CCCCn1c(=O)[nH]c(=O)c2c1nc(Cn1ncc(Cl)c(Cl)c1=O)n2CCC	18	6.8*	3	100*	15	4	93*	FLuc counter=52*
O=C(COC(=O)C1CCN(c2ccc(C(F)(F)F)cn2)CC1)NC1CCCCC1	2	0	11	4	3	-3	.
CCOC(=O)C1(CCc2ccccc2)CCN(Cc2c(O)cccc2OC)CC1	11	1	-11	55*	7	20	26
O=C(c1ccccc1)c1nc[nH]c1C(=O)Nc1ccccc1	-4	0	-6	50*	0	13	30	FLuc counter=65*
COc1ccc(CCNC(=O)c2ccc(OCC(=O)N3CCOCC3)c(OC)c2)cc1OC	-7	0	-10	-2	1	-4	.
CCc1c(-c2ccccc2)nc2sc3c(c2c1N)CCCC3	-52	0	-59	72*	6	14	-19
CC(=O)Nc1ccc(NC(=O)COC(=O)c2c3c(nc4ccccc24)CCN(Cc2ccccc2)C3)cc1	16	0	1	51*	2	0	56*	FLuc counter=84*
Cc1cccn2c(=O)c(/C=C(\C#N)C(=O)NCc3ccccc3)c(N3CCC(C(N)=O)CC3)nc12	0	1	5	64*	2	-1	1
Cc1ccccc1Nc1nnc(SCC(=O)NC(=O)Nc2ccc3c(c2)OCCO3)s1	-9	-1	-34	33	5	-1	.
Cc1csc2nc(O)c(C(=O)NCCCc3ccccc3)c(=O)n12	12	0	12	61*	2	.	70*	FLuc counter=21
CCOc1cc([N+](=O)[O-])cc(/C=N/NC(=O)c2c(-c3ccccc3)noc2C)c1O	1	0	14	57*	2	4	21
CC(C)(C)OC(=O)N1CCC[C@H]1C(=O)Nc1ccc(C#N)cc1	-4	1	5	18	4	0	.
COc1ccc2nc(C)cc(N/N=C/c3cccc(OC)c3O)c2c1	-23	0	1	100*	41*	29	15
O=C(O)c1cc2c(ccc3ccccc32)oc1=O	5	0	-13	6	-1	.	.
O=C(COC(=O)/C=C/c1cccc(Cl)c1)Nc1ccc2[nH]c(=O)[nH]c2c1	20	0	3	2	-1	0	.
CCCc1ccc(S(=O)(=O)N2CCN(C(C)C(=O)NCc3ccc(OC)cc3)CC2)cc1 (centres undefined)	18	0	-16	2	4	-3	.
Oc1ccc(-c2nc(-c3ccc(F)cc3)c(-c3ccncc3)[nH]2)cc1	-27	.	3	79*	0	.	39	FLuc counter=75*
CC(=O)c1ccc(-c2ccc([C@H]3[C@H]4C=CC[C@@H](C)[C@@H]4C(=O)N3Cc3ccccc3)c(F)c2)cc1	7	1	11	56*	8	9	11
Cc1cc(C)nc(NC(=NCCc2c[nH]c3ccccc23)NC(=O)Nc2ccc(Cl)c(Cl)c2)n1	-3	0	20	34	4	9	.
COc1ccc(S(=O)(=O)N2CCC(C(=O)NN3CCCCC3)CC2)cc1OC	1	0	29	-8	2	1	.
O=c1c2cc(Cl)cc(Cl)c2nc2n1CCC2	-1	0	5	6	0	-5	.
CCCCN1C(=O)C(=O)N(CC(=O)Nc2sc(CC)cc2C(=O)OCC)C1=O	0	0	2	-9	2	-2	.
